Shown are actives, neighbours in structure and some others; about 21% of the full set was active somewhere.
Pf growth 48h: inhibits P. falciparum growth in the first generation, 48 h; P. falciparum luciferase growth in erythrocytes, 48 h; Potency, µM (highest dose often 28.7 µM), actives largely listed as inhibitors; 310,000 compounds, 5.9% hits; active means well fitted inhibition curve with a large enough effect; inconclusive means small, poorly fitted or top-dose-only effect, or another doubt; inactive means no such curve, though single readings can be large or run the other way
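First compound was added to culture medium, then infected red cells at 0.1% parasitemia and 2% hematocrit (final). After incubation at 37 C under 5% CO2, luciferase detection reagent was dispensed and light output recorded.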
SARS PLP yeast: SARS-CoV PLP inhibition in yeast. 330,000 compounds, 0.19% hits. Potency, µM (doses to about 32.9 µM), actives largely listed as activators. S. cerevisiae expressing SARS-CoV PLpro, growth rescue; further: nearly all actives have a fitted effect of over 55% in size
Shiga inhibitor: blocks Shiga toxin action in Vero cells | Vero cells, Shiga toxin protein synthesis inhibition reporter | inhibition, % at 38.7 µM | 290,000 compounds, 9.2% hits; in the data active means inhibition mostly above about 28%, no sharp cut-off; inactive means mostly below about 43%
NS1 inh: blocks influenza NS1 protein function | Potency, µM (highest dose often 46.1 µM) | 270,000 compounds, 0.4% hits; further: actives are rising curves; nearly all actives have a fitted effect of over 50% in size
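Compounds were scored for reversing the slow growth caused by influenza A NS1 in S. cerevisiae, measured by optical density at 600 nm. Assay medium contained 2% galactose at pH 6.0; NS1-free yeast of the same strain were the positive control.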
CHX counter: counter-screen for Shiga toxin inhibitors: cycloheximide protein synthesis inhibition; cell reporter, cycloheximide protein synthesis inhibition counterscreen; max response, %; 300,000 compounds, 12% hits; AID 2314; in the data active means max response mostly above about 13%, no sharp cut-off; inactive means mostly below about 14%; further: read at 38.3 µM for the half of the compounds with a filed dose
Pf growth 96h: P. falciparum growth inhibition at 96 hours; P. falciparum luciferase reporter growth, 96 h; Potency, µM (highest dose often 28.7 µM), hits mostly inhibitors; 320,000 compounds, 6.9% hits; active means well fitted inhibition curve with a large enough effect; inconclusive means small, poorly fitted or top-dose-only effect, or another doubt; inactive means no such curve, though single readings can be large or run the other way
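Two parasite generations (96 h, 37 C, 5% CO2) of compound exposure in infected erythrocytes (0.05% parasitemia, 2% hematocrit). Luciferase-reporter P. falciparum; decreased luminescence indicates inhibited growth, aimed at apicoplast-acting delayed death.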
A number is an active result. Unless noted, the call rests on the fitted dose curve.

How did Cc1ccc(N2CC(=O)Nc3c(oc4nc(-c5ccccc5)cc(C)c34)C2=O)cc1 do in these assays?
Pf growth 48h: inconclusive; SARS PLP yeast: inactive; Shiga inhibitor: inactive; NS1 inh: inactive; CHX counter: inactive; Pf growth 96h: inactive

What do the screens show for `COCCN=C1NN=C(c2cc(C)n(CC3CCCO3)c2C)CS1` (stereo not drawn)?
Pf growth 48h: inconclusive; SARS PLP yeast: inactive; Shiga inhibitor: inactive; NS1 inh: inactive; CHX counter: inactive; Pf growth 96h: 9.3µM

What do the screens show for `CC(=O)c1sc(NC(=O)c2ccc(Br)o2)nc1C`?
Pf growth 48h: inactive; SARS PLP yeast: inactive; Shiga inhibitor: 34; NS1 inh: inactive; CHX counter: 38; Pf growth 96h: inconclusive

Results for C/C(=N/N=C1/NC(=O)CC(C(=O)Nc2ccccc2)S1)c1cccs1 (stereo not drawn) ?
Pf growth 48h: 10µM; SARS PLP yeast: inactive; Shiga inhibitor: inactive; NS1 inh: inactive; CHX counter: inactive; Pf growth 96h: 9.3µM

Results for O=C(COC(=O)c1nn(CCO)c(=O)c2ccccc12)Nc1ccc(Cl)c(Cl)c1 ?
SARS PLP yeast: inactive

What do the screens show for `NS(=O)(=O)c1ccc(N2N=C(c3ccccc3)CC2c2cccc(Cl)c2)cc1` (stereo not drawn)?
SARS PLP yeast: inactive

What do the screens show for `Cc1cc2c(cc1S(=O)(=O)N1CC(C)CC(C)C1)OCC(=O)N2` (stereo not drawn)?
Pf growth 48h: inactive; SARS PLP yeast: inactive; Shiga inhibitor: inactive; NS1 inh: inactive; CHX counter: inactive; Pf growth 96h: inactive

Results for Cc1sc2ncnc(SCC(=O)N3CCCC(C(F)(F)F)C3)c2c1C (stereo not drawn) ?
Pf growth 48h: inactive; SARS PLP yeast: inactive; Shiga inhibitor: inactive; NS1 inh: inactive; CHX counter: inactive; Pf growth 96h: inactive

Results for Cn1cc(C(=O)N/N=C/c2cccs2)c2ccccc21 ?
Pf growth 48h: inconclusive; SARS PLP yeast: inactive; Shiga inhibitor: 67.5; NS1 inh: inactive; CHX counter: 39.1; Pf growth 96h: inconclusive

What do the screens show for `O=C(/C=C\c1ccco1)c1ccc(NC(=O)c2ccco2)cc1`?
Pf growth 48h: inactive; SARS PLP yeast: inactive; Shiga inhibitor: inactive; NS1 inh: inactive; CHX counter: 26; Pf growth 96h: inactive

Results for COc1cc(C(=O)OCc2ccc(C)cc2)cc(NC(=O)c2cccs2)c1OC ?
Pf growth 48h: 8.28µM; SARS PLP yeast: inactive; Shiga inhibitor: inactive; NS1 inh: inactive; CHX counter: inactive; Pf growth 96h: 10.4µM

How did COc1ccc(CSCC(=O)Nc2ccccc2SC)cc1 do in these assays?
Pf growth 48h: inactive; SARS PLP yeast: inactive; Shiga inhibitor: inactive; NS1 inh: inactive; CHX counter: inactive; Pf growth 96h: inactive

Results for COC(=O)c1ccc(OCC(O)CN2CCN(C(=O)c3ccco3)CC2)c(OC)c1 (stereo not drawn) ?
Pf growth 48h: inactive; SARS PLP yeast: inactive; Shiga inhibitor: inactive; NS1 inh: inactive; CHX counter: inactive; Pf growth 96h: inactive

How did Cc1cccc(N2CCN(C(=O)c3cccc(N4C(=O)C5CC=CC(C)C5C4=O)c3)CC2)c1C (stereo not drawn) do in these assays?
SARS PLP yeast: inactive; Shiga inhibitor: inactive; NS1 inh: inactive; CHX counter: inactive; Pf growth 96h: inconclusive

What do the screens show for `O=c1[nH]c(=O)n(Cc2ccco2)c2c1C(C(F)(F)F)(C(F)(F)F)N=C(Cc1ccccc1)N2`?
Pf growth 48h: inconclusive; SARS PLP yeast: inactive; Shiga inhibitor: inactive; NS1 inh: inactive; CHX counter: inactive; Pf growth 96h: inconclusive

What do the screens show for `Cc1nn(C(C)C(=O)Nc2ccccc2Cl)c(=O)c2nn(-c3ccccc3)c(C)c12` (stereo not drawn)?
Pf growth 48h: inactive; SARS PLP yeast: inactive; Shiga inhibitor: inactive; NS1 inh: inactive; CHX counter: inactive; Pf growth 96h: 11.7µM

Results for CC(=O)Nc1nc(-c2ccc3c(c2)CCO3)cs1 ?
Pf growth 48h: inactive; SARS PLP yeast: inactive; Shiga inhibitor: 74; NS1 inh: inactive; CHX counter: 29; Pf growth 96h: inactive

How did CC(C)C12CN3CC(C(C)C)(CN(C1)C3c1ccc([N+](=O)[O-])o1)C2=O (stereo not drawn) do in these assays?
Pf growth 48h: 2.1µM; SARS PLP yeast: inactive; Shiga inhibitor: inactive; NS1 inh: inactive; CHX counter: inactive; Pf growth 96h: inactive

Results for CCN(CC(=O)NCc1cccs1)C(=O)c1ccc(NS(=O)(=O)c2cccc([N+](=O)[O-])c2)cc1 ?
Pf growth 48h: inactive; SARS PLP yeast: inactive; Pf growth 96h: inactive

What do the screens show for `Cc1c(/C=N/NC(=O)c2cc(Br)ccc2O)c(=O)n(C)c(=O)n1C`?
Pf growth 48h: inactive; SARS PLP yeast: inactive; Shiga inhibitor: inactive; NS1 inh: inconclusive; CHX counter: inactive; Pf growth 96h: inactive

Results for CC(=O)N1N=C(c2ccco2)CC1c1ccc(C)cc1 (stereo not drawn) ?
Pf growth 48h: inactive; SARS PLP yeast: inactive; Shiga inhibitor: inactive; NS1 inh: inactive; CHX counter: inactive; Pf growth 96h: inactive

How did O=C(O)c1ccc2c(=O)n3c(nc2c1)/C(=C/c1cccc(O)c1)CC3 do in these assays?
SARS PLP yeast: inactive; Shiga inhibitor: inactive; NS1 inh: inactive; CHX counter: inactive; Pf growth 96h: inactive

How did CN1CCC(N(C)C(=S)Nc2ccc(F)cc2)CC1 do in these assays?
Pf growth 48h: inactive; SARS PLP yeast: inactive; Shiga inhibitor: inactive; CHX counter: inactive; Pf growth 96h: inactive

What do the screens show for `O/N=C/c1ccnc(SCc2ccccc2)n1`?
Pf growth 48h: inactive; SARS PLP yeast: inactive; Shiga inhibitor: 64; NS1 inh: inactive; CHX counter: 31; Pf growth 96h: inactive

What do the screens show for `Cc1ccnc(NC(=O)CS(=O)(=O)c2ccccc2)c1`?
Pf growth 48h: inactive; SARS PLP yeast: inactive; Shiga inhibitor: 89; NS1 inh: inactive; CHX counter: inactive; Pf growth 96h: inactive

Results for FC(F)(F)c1nc2ccccc2[nH]1 ?
Pf growth 48h: inactive; SARS PLP yeast: inactive; Shiga inhibitor: inactive; NS1 inh: inactive; CHX counter: inactive; Pf growth 96h: inactive

What do the screens show for `COc1ccccc1CN(Cc1cc2cc(C)ccc2[nH]c1=O)Cc1nnnn1Cc1ccco1`?
Pf growth 48h: 12µM; SARS PLP yeast: inactive; Shiga inhibitor: 53; NS1 inh: inactive; CHX counter: inactive; Pf growth 96h: 3.3µM
